# Assay results published in PubChem BioAssay AID1259339 (Broad Institute, 2017).
# Activity calls are given as the source filed them.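 Rule for the calls: active = fitted AC50 no higher than ten times the top tested dose (cut at about 90 µM in these data); inconclusive = flat curve with 30 to 70% signal loss, or bad fit; inactive = AC50 beyond ten times the top dose.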
# Assay: AlphaLISA signal interference compounds, dose response, artefact control, biochemical, TruHit kit (AID 1259339)
# Conditions: TruHit alphaLISA kit signal interference counterscreen; series mostly up to 80 µM; activity change, negative = signal loss: at the top concentration
Structure (SMILES),"activity change, negative = signal loss",AC50
COCC(=O)N1CCCC2(CCN(CCN3CCCC3)C2=O)C1 (stereo unspecified),-7.83% (inactive),–
c1ccc(-c2nc(-c3ccco3)n3ccccc23)cc1,–,27.2 µM (active)
CN(C)c1ccc(CN2C[C@H]3CC[C@@H]2CN(C(=O)c2ccncc2)C3)cn1,8.04% (inactive),–
Cc1ccc(-c2nnc(-c3nc(Nc4nc5ccccc5s4)c4ccccc4n3)o2)cc1,-1.3% (inactive),–
NC(=O)C1(N2CCCCC2)CCN(c2ccc(NC(=O)c3ccccc3F)cc2C(=O)O)CC1,3.56% (inactive),–
NC(=O)C1(N2CCCCC2)CCN(c2ccc(NC(=O)c3cccc(Cl)c3)cc2C(=O)O)CC1,16% (inactive),–
O=C(Nc1ccc2oc(-c3ccncc3)nc2c1)c1ccc2c(c1)OCO2,-13% (inactive),–
O=c1/c(=C/c2ccco2)sc2nc3ccccc3n12,–,> 160 µM (inactive)
O=C(COC(=O)c1cc(-c2cccs2)nc2ccccc12)NCc1ccco1,–,40.2 µM (active)
Cc1ccc(N2C(=O)c3ccccc3C2C(=O)c2ccc(O)cc2O)cc1 (stereo unspecified),4.71% (inactive),–
O=C(Nc1nccs1)c1cc(-c2ccccn2)nc2c(Cl)cccc12,–,2.07 µM (active)
COc1ccc(S(=O)(=O)N2CCN(C(=O)c3cc4c(s3)CCC4)CC2)cc1,–,> 160 µM (inactive)
O=S(=O)(Nc1nccs1)c1ccc(-n2cccc2)cc1,–,18.8 µM (active)
Cc1ccc(-c2cc(C(=O)NCc3ccco3)c3ccccc3n2)o1,–,64.5 µM (active)
O=C(O)CCc1ccc(-c2cccs2)n1NC(=O)c1ccco1,–,> 160 µM (inactive)
Cc1ccc(-c2nn(-c3ccccc3)cc2CN(Cc2ccccc2)C(=O)CCC(=O)O)o1,–,53.7 µM (active)
CCCc1oc(C(=O)O)cc1CN,16% (inactive),–
C=CC(=O)N1CCCC2(CCN(CCN3CCCC3)C2=O)C1 (stereo unspecified),8.73% (inactive),–

Structure (SMILES),"activity change, negative = signal loss",AC50
COc1ccc(NC(=O)c2nc(Nc3ccccc3)c3ccccc3n2)cc1,-15.3% (inactive),–
O=C(Nc1ccc(OCC(=O)N2CCOCC2)cc1)c1cncc(Br)c1,8.89% (inactive),–
COc1ccc2nc(-c3ccco3)c(-c3ccco3)nc2c1,–,35.1 µM (active)
O=C(NCc1ccco1)c1c2c(nc3ccccc13)CCC2,–,82.4 µM (active)
O=C(COC(=O)CCC(=O)c1cccs1)NCc1ccco1,17.4% (inactive),–
O=C(NCCCN1CCOCC1)c1cc(-c2ccco2)nc2ccccc12,–,27.5 µM (active)
O=C(Cc1ccc(S(=O)(=O)N2CCOCC2)s1)Nc1nc2c(s1)CCCC2,–,29.2 µM (active)
COC[C@]1(O)CCN(C(=O)CCN(C)S(C)(=O)=O)CC1(C)C,13% (inactive),–
C[C@H](CO)N1C[C@H](C)[C@@H](CN(C)CC2CCCCC2)OCCCC[C@H](C)Oc2ccc(NS(=O)(=O)c3ccc(F)cc3)cc2C1=O,-3.52% (inactive),–
CCc1ccc(Nc2nc(C(=O)NCc3ccc(N(C)C)cc3)nc3ccccc23)cc1,-32.2% (inactive),–
O=C(COc1cccnc1[N+](=O)[O-])c1ccc(Cl)s1,–,23.2 µM (active)
Cc1cncc(-c2ccc(S(N)(=O)=O)cc2F)c1,-20% (inactive),–
O=C(Nc1nccs1)c1cc(-c2ccco2)nc2ccccc12,–,29 µM (active)
COc1ccc(-n2c(C)c3c(OC)cccc(=O)c3c2C)cc1,–,22.1 µM (active)
O=C(Nc1ccc2oc(-c3ccncc3)nc2c1)c1ccc2c(c1)OCCO2,2.45% (inactive),–
O=C(COC(=O)c1ccc(F)cc1F)Nc1ncccn1,139% (inactive),–
O=C(Nc1nc(-c2ccccn2)cs1)c1cccc(-n2cnnn2)c1,-1.96% (inactive),–
CCCc1cc(C(=O)N2CC[C@H]3CNC[C@H]32)n(C)n1,11.4% (inactive),–
